Compound activity (PubChem BioAssay)
PK Bst: Pyruvate Kinase. purified pyruvate kinase, luminescence ATP production; ribose 5-phosphate activator present at AC10. Potency, µM. 51,000 compounds, 1.2% hits; in the data active = potency below about 11 µM; inconclusive = mostly about 12 µM to 25 µM;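 the screen sought inhibitors and activators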;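 also: scaled between full activation by ribose 5 phosphate and full inhibition by luteolin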
GBA activity: Glucocerebrosidase | purified enzyme, resorufin glucoside fluorescence (screen aimed at inhibitors), 20 min | Lysosomal acid glucosylceramidase (Homo sapiens), P04062 | Potency, µM | 48,000 compounds, 1.1% hits; in the data active = potency below about 15 µM; inconclusive = mostly about 16 µM to 33 µM;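 also: the screen sought inhibitors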
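Wild-type enzyme at 0.2 nM final in 50mM citric acid/KH2PO4, 10mM sodium taurocholate, 0.01% tween-20, pH 5.9, with resorufin beta-D-glucopyranoside at 30 uM final. Compounds titrated, 20 min at RT, red fluorescence read; AC50 from titration.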
FLuc inh: qHTS Assay for Inhibitors of Firefly Luciferase | Luciferin 4-monooxygenase (Photinus pyralis), P08659 | purified firefly luciferase, luminescence, 8 min | Potency, µM (series often up to 57.1 µM), without a hit: at the highest dose activity change, negative = inhibition, actives largely listed as inhibitors | 72,000 compounds, 2.2% hits; active = well fitted inhibition curve with a large enough effect; inconclusive = small, poorly fitted or top-dose-only effect; also: % is scaled to controls: 0 for no effect and ±100 for the full control effect; nearly all actives have a fitted effect of over 40% in size
Target sequence (P08659 whole entry, looked up): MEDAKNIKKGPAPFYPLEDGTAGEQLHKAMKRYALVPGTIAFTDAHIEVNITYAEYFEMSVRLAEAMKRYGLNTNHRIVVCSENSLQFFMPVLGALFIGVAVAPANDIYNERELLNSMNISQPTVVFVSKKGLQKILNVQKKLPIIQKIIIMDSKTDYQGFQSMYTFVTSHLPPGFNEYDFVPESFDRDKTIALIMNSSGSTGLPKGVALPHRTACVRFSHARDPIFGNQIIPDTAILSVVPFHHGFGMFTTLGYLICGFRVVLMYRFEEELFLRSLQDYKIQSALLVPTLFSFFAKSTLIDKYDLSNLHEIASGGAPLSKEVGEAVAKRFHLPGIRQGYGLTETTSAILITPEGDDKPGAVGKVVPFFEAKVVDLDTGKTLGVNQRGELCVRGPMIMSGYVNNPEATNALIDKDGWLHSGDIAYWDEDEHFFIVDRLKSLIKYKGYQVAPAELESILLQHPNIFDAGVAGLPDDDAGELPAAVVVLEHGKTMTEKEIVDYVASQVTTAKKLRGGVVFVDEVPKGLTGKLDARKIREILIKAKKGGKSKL
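Firefly luciferase (PKLight detection mix) with 10 uM ATP in pH 7.2 imidazole buffer (KCl, MgCl2, Tween 20, BSA). Compounds tested across a concentration series (qHTS). Luminescence read after 8 min at ambient temperature.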
The depositor's hits bear a star; i = inactive; ? = inconclusive; nt = no result given; [ ] = dose if it differs, or a comment. The list is not random: actives were taken first. Their share in the collection is about 3.2%. Potency is read from the fitted curve at half-maximal effect.

SMILES	PK Bst	GBA activity	FLuc inh
C[N+](C)(C)CC[N+]1(C)Cc2c(Cl)c(Cl)c(Cl)c(Cl)c2C1	nt	nt	3.5%
COc1cccc(N2CCN(Cc3nc(N)nc(N4CCCc5ccccc54)n3)CC2)c1	>57	10.9*	2.1%
COc1ccc(C(=O)N2CCC[C@@]3(CCN(C(=O)Nc4cccc(F)c4)C3)C2)cc1	nt	nt	1.6%[11.4 µM]
Cc1ccc(C(C)C)c(OCC(=O)Nc2ccc(Cl)cn2)c1	>57	>76.9	2.5%
Nc1ncnc2c1ncn2[C@H]1O[C@@H](CO)[C@@H](O)[C@H]1N	nt	nt	0.1%[11.4 µM]
CC(=O)Nc1ccc(-c2nc(C)c(C(C)=O)n2O)cc1	6.59*	nt	-24.0%
CC(=O)Nc1ccc(S(=O)(=O)Nc2ccc(N3CCOCC3)cc2)cc1	>57	>76.9	-12.0%
COc1ccc(-c2nnc(Nc3nc4c(OC)cccc4s3)o2)c(OC)c1	>57	>76.9	12.6µM*
O=c1[nH]c2ccccc2c2ccccc12	nt	nt	0.0%
O=C1/C(=C/c2ccccc2)[C@@H](NC2CCCCC2)c2ccccc21	nt	nt	-0.2%[11.4 µM]
CC(=O)Nc1ccc(S(=O)(=O)N2CCN(c3cc(C)nc4ccccc34)CC2)cc1	>57	10.7*	1.9%
Cc1cc(=O)n2[nH]c(-c3ccc(F)cc3)cc2n1	i	nt	?
CC1(C)Cc2c(sc(NC(=O)c3ccco3)c2C#N)CO1	?	>76.9	7.94µM*
CS(=O)(=O)Nc1cccc(-c2ccc3ncnc(NCCN4CCOCC4)c3c2)c1	nt	nt	-0.1%[2.29 µM]
COCCn1c(=O)c(-c2ccc(OC)cc2)nc2cnc(N3CCNCC3)nc21	nt	nt	0.5%[11.4 µM]
O=[N+]([O-])c1cccc(/C=N\Nc2ccc3ccccc3n2)c1O	nt	nt	3.16µM*
CC(C)=CC(=O)Nc1ccccc1C(N)=O	>57	>76.9	0.9%
COc1ccc(-c2nnc(N(C)C(=O)c3cccnc3)s2)cc1	nt	>76.9	6.31µM*
COc1ccc(-c2nnc(SCC(=O)c3ccc(C)o3)o2)cc1	>57	>76.9	-0.5%
c1ccc(-c2nc3ccccc3nc2N2CCOCC2)cc1	nt	>76.9	0.2%
CCC(=O)c1ccc(OCC(=O)O)cc1	>57	>76.9	-5.4%
COc1cc2c(cc1O)CC[C@@H]1[C@@H]2CC[C@@]2(C)[C@H](O)CC[C@H]12	nt	nt	-6.2%
CCn1c(=N)n(CC(O)COc2cccc(C)c2)c2ccccc21 (stereo not drawn)	>57	?	-0.4%
Cc1ccnc(N2CCC(C(=O)Nc3nnc(C)s3)CC2)n1	>57	11.7*	-3.7%
COc1ccc(-c2nnc(Nc3nc4c(OC)cccc4s3)o2)cc1	>57	>76.9	10µM*
SMILES	PK Bst	GBA activity	FLuc inh
COc1ccc(-c2ccc(SCC(=O)Nc3cc(C)on3)nn2)cc1OC	i	>76.9	12.6µM*
C[C@H]1[C@H](C)OC(=O)C[C@H](O)C[C@H](O)C[C@H](O)CC[C@H](O)[C@H](O)CC(=O)C[C@H](O)[C@H](C(=O)O)[C@H](O)C[C@H](O[C@@H]2O[C@@H](C)[C@H](O)[C@@H](N)[C@@H]2O)C=CC=CC=CC=CCCC=CC=C[C@@](C)(O)[C@H]1O	nt	nt	1.8%[11.4 µM]
CC(=O)OC[C@H]1O[C@@H](O/N=C2/[C@H]3O[C@@H]3[C@@H](O)[C@H]3[C@H]2CCn2c(=O)n(-c4ccccc4)c(=O)n23)[C@H](OC(C)=O)[C@@H](OC(C)=O)[C@@H]1OC(C)=O	nt	nt	-2.0%[11.4 µM]
C(=C/c1ccccc1)/CN1CCN(C(c2ccccc2)c2ccccc2)CC1	nt	nt	-0.3%[25.5 µM]
Cc1nc2ccccc2c(=O)n1/N=C/c1ccncc1	nt	nt	0.1%
O=C(O)c1[nH]c2c([N+](=O)[O-])cc([N+](=O)[O-])cc2c1C(=O)O	nt	nt	1.0%[11.4 µM]
CC(=O)Nc1ccc(S(=O)(=O)N2CCN(C(=O)N3CCOCC3)CC2)cc1	3.16*	>76.9	0.5%
N#Cc1c(-c2ccco2)cc(-c2ccc(F)cc2)nc1N	4.68*	>76.9	0.7%
CCOc1ccc2noc3c2c1C(=O)c1ccccc1-3	nt	nt	-2.7%
Cc1ccc2c(Cl)cc(Cl)c(OCC(=O)NC(=O)NCc3ccco3)c2n1	3.05*	>76.9	-32.2%
CN1CCc2nc(SCCOc3ccccc3)c(C#N)cc2C1	>57	10.4*	-2.3%
O=C(O)c1ccc2[nH]c3c(c2c1)CSCC3	>57	>76.9	5.1%
COc1ccc2[nH]cc(CCNc3ncncc3-c3c(C)noc3C)c2c1	nt	nt	1.3%[2.29 µM]
COc1cc2c(cc1OC)CN(C(=O)CC1CC3CCC1C3)CC2 (stereo not drawn)	i	>76.9	12.6µM*
COc1cccc(-c2nccc(NCc3cccnc3)n2)c1	nt	nt	-2.1%[2.29 µM]
Cc1ccc(C2NC(=O)NC3=C2CCc2ccccc23)cc1 (stereo not drawn)	?	>76.9	12.6µM*
COc1ccc2nc(N3CCCCC3)c(C#N)cc2c1	i	nt	25.1µM*
COc1cc(OC)cc(-c2nnc(Nc3nc4c(F)cccc4s3)o2)c1	>57	>76.9	-0.4%
COc1ccc2[nH]c3c(c2c1)CCn1c-3nc2ccccc2c1=O	0.196*	>76.9	0.631µM*
CCOC(=O)Cn1c(C(F)(F)F)nc2nc(Cl)c(Cl)nc21	nt	nt	2.4%[11.4 µM]
Cc1cccc2cc3c(N)c(C(=O)N4CCOCC4)sc3nc12	?	>76.9	15.8µM*
Cc1cc(Cl)cc(Cl)c1OCC(=O)NCc1ccco1	nt	nt	0.6%
COc1cc(-c2ccc(=O)[nH]n2)ccc1OC(F)F	nt	nt	2.2%
O=C(Cn1nnc(-c2ccc3c(c2)OCO3)n1)N1CCOCC1	>57	>76.9	1.1%
COc1ccc(C(=O)N2CCC3(CCN(Cc4nccs4)CC3)CC2)cc1	nt	nt	2.1%[11.4 µM]
SMILES	PK Bst	GBA activity	FLuc inh
CCn1ncc(Br)c1C(=O)Nc1ccc(Cl)cn1	>57	>76.9	0.6%
O=c1c2ccccc2ncn1Cc1nc2ccccc2s1	i	>76.9	-37.1%
COC(=O)c1cc(-c2ccc(OC)c(OC)c2)n[nH]1	nt	>76.9	-6.8%
COc1ncc2nc(-c3cc(F)cc(F)c3)c(=O)n(C3CC3)c2n1	nt	nt	-0.8%[11.4 µM]
O=C(c1ccncc1)N1CCC2(CCCN(Cc3ccccc3)C2)CC1	nt	nt	-1.1%[11.4 µM]
Cc1cnc(CNc2ncnc3ccc(-c4ccc(N(C)C)cc4)cc23)cn1	nt	nt	-2.6%[2.29 µM]
C(=N/Nc1ccccn1)/c1cccnc1	nt	nt	1.5%[11.4 µM]
O=C1c2ccccc2-c2ccc(NC(=O)[C@H]3CCCC[C@@H]3C(=O)O)cc21	nt	nt	-0.4%[11.4 µM]
COc1cc(OC)cc(C(=O)Nn2c(C)nc3ccccc3c2=O)c1	>57	>76.9	1.4%
CCCCCNC(=O)c1ccc2c(=O)n(CC3CCCO3)c(=O)[nH]c2c1 (stereo not drawn)	>57	11*	0.4%
Clc1ccccc1NN(Cc1ccncc1)c1ccccc1Cl	nt	nt	4.8%[11.4 µM]
COc1ccc(-c2[nH]ncc2-c2ccc3c(c2)OCCO3)c(O)c1	>57	>76.9	-0.2%
CCN(CC)c1ccc2cc(NC(=O)CCC(=O)O)c(=O)oc2c1	i	>76.9	15.8µM*
C[C@H]1C[C@@H]2[C@@H]([C@@H](O)C[C@@]3(C)[C@H]2CC[C@]3(O)C(=O)CO)[C@@]2(C)C=CC(=O)C=C12	nt	nt	5.6%[25.5 µM]
Clc1ccccc1-c1nnc2sc(-c3ccccn3)nn12	>57	>76.9	-1.9%
COC(=O)c1c(-c2ccc(F)cc2)csc1NC(=O)c1ccco1	nt	nt	12.6µM*
Nc1ccccc1C(=O)/C=C\c1ccc2c(c1)OCO2	nt	nt	3.16µM*
